hgDAF-12 ag – hgDAF-12 agonism, primary luciferase screen; 370,000 compounds, 1.8% hits; HEK293 GAL4-hgDAF12 UAS-luciferase reporter, agonist luminescence; normalized to butyrate control; AID 687014; activation, % at 6.8 µM;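 active = activation above a cutoff set at the mean of all screened compounds plus 3 SD, cut at about 10% in these data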
DAX1 inh-1 – NR0B1 (DAX1) inhibition; inhibition, % at 6.75 µM; 340,000 compounds, 0.99% hits; P51843; HEK293 Gal4-DAX1 luciferase reporter, luminescence;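 active = inhibition above the mean over all tested compounds plus 3 SD, cut at about 4.2% in these data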;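 note: inhibition shows as a rise in luminescence from relieved DAX1 repression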
Target sequence (P51843 207-470 limits assumed): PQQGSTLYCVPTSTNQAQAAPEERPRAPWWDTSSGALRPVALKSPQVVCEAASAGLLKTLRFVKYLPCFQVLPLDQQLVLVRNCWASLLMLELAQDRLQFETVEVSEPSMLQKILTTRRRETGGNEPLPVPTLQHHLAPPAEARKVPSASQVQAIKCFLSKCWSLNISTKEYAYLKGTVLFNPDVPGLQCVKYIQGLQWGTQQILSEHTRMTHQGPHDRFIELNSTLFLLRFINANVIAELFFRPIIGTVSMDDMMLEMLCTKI
DAX1 inh-2 – DAX1 (NR0B1) inhibition, primary screen | HEK293T StAR-luciferase reporter, SF-1/DAX-1 repression relief | inhibition, % at 6.8 µM | 370,000 compounds, 1.1% hits | AID 652010;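 active = inhibition above the mean over all tested compounds plus 3 SD, cut at about 3.6% in these data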;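 note: higher inhibition means more luminescence from relief of DAX-1 repression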
hcDAF12 agonist – activators of H. contortus DAF-12 nuclear receptor; HEK293 hcDAF-12 lit1-tk-luc reporter, luminescence; 0% DMSO, 100% Δ7-dafachronic acid; activation, % at 6.8 µM; 370,000 compounds, 1.4% hits;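 active = activation above the mean of all tested compounds plus 3 SD, cut at about 5.5% in these data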
ssDAF-12 act – S. stercoralis DAF-12 activation, primary screen; HEK293 ssDAF-12/GRIP1 lit1-tk-luc reporter, luminescence; % of 3 µM dafachronic acid response; activation, % at 6.8 µM; 370,000 compounds, 1% hits; AID 652126;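 active = activation above the mean over all tested compounds plus 3 SD, cut at about 0.9% in these data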
DAX1 inh confirm – confirmation of human DAX1 (NR0B1) inhibitors; 2,400 compounds, 87% hits; inhibition, % at 6.8 µM; shares compounds with DAX1 inh-2; HEK293T StAR-promoter luciferase reporter, SF-1/DAX-1 repression; AID 652134;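 active = inhibition above the average of every tested compound plus 3 SD, cut at about 3.8% in these data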;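 note: active compounds raise luminescence by relieving repression of the StAR reporter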
SF1 AF2mut Luc – counter-screen for DAX1 inhibitors: nonselective inhibitors with SF-1 AF2 mutant; 2,400 compounds, 78% hits; HEK293 StAR-luciferase, luminescence; AID 652136; inhibition, % at 6.8 µM; shares compounds with DAX1 inh-2;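 active = inhibition above the mean of all tested compounds plus 3 SD, cut at about 3% in these data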
LXR ag – activates human LXR-beta, counter-screen for hcDAF-12 agonists | activation, % at 6.8 µM | 3,400 tested, under 10 active | HEK293 Gal4-LXR tk-luc reporter, luminescence, 24 h; normalized: DMSO 0%, positive control 100% | shares compounds with hcDAF12 agonist | AID 743027;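 active = mean percent activation of the reporter above a cutoff set as the average over tested compounds plus their standard deviation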
hcDAF12 conf – confirmation of H. contortus DAF-12 agonists; activation, % at 6.8 µM; shares compounds with hcDAF12 agonist; HEK293 hcDAF-12 lit1-tk-luc reporter, luminescence; % of Δ7-dafachronic acid response; 3,400 compounds, 61% hits; AID 743032;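 active = mean activation across triplicate tests above the threshold derived from the earlier primary screen, cut at about 5.5% in these data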
hgDAF12 ag – hgDAF-12 agonism, confirmation assay; shares compounds with hgDAF-12 ag; AID 743050; activation, % at 6.8 µM; HEK293 GAL4-hgDAF12 luciferase reporter, agonist mode; percent of butyrate response; 3,300 compounds, 80% hits;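 active = mean activation over triplicate wells above the hit cutoff derived from the earlier primary screen, cut at about 11% in these data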
LXR ag 2 – activates human LXR-beta, counter-screen for DAF-12 agonists; 3,300 tested, under 10 active; HEK293 Gal4-LXR luciferase reporter, 24 h; activation, % at 6.8 µM; shares compounds with hgDAF-12 ag;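 active = mean activation of the triplicate above a set limit carried over from the primary screen, none filed active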
Numbers stand for hits; . = inactive; / = no result given. The list is not random: actives were taken first. Their share in the collection is about 4.1%.

SMILES	hgDAF-12 ag	DAX1 inh-1	DAX1 inh-2	hcDAF12 agonist	ssDAF-12 act	DAX1 inh confirm	SF1 AF2mut Luc	hgDAF12 ag	LXR ag 2	others
Oc1ccccc1C=NNc1nc2ccccc2s1	22	4.4	5.5	16	3.0	11	8.6	19	.	LXR ag=.;hcDAF12 conf=17
COC(=O)C1CN(Cc2cn(Cc3ccc(Cl)cc3)nn2)CCS(=O)(=O)N1Cc1ccc(Cl)cc1 (stereo unspecified)	.	/	.	.	.	/	/	/	/
COc1cc2c(c(OC)c1OC)-c1ccc(NC(=O)c3ccc(F)cc3)c(=O)cc1[C@@H](NC(C)=O)CC2	.	.	.	.	.	/	/	/	/
C(=N\Nc1nc2ccccc2s1)/c1ccco1	15	.	6.7	17	2.6	18	8.2	21	.	LXR ag=.;hcDAF12 conf=12
CC(=O)c1cccc(NC(=O)c2cnn3ccccc23)c1	14	.	5.6	5.8	.	6.5	5.2	12	.
C[C@@H]1OC(C2CCCCC2)N(C)[C@H]2C[C@H]3c4[nH]c5c(-c6ccc7c(c6)OCO7)cccc5c4CCN3C[C@@H]12 (stereo partly specified)	.	/	.	.	.	/	/	/	/
COCCCNc1ccn2nc(-c3cccc(Cl)c3)cc2n1	21.0	/	5.3	8.5	.	13.3	4.8	20.9	.	LXR ag=.;hcDAF12 conf=9.2
O=C(NN=C1C2CC3CC(C2)CC1C3)c1cccs1	14	.	7.4	.	.	.	.	.	.
O=C(CCCc1ccccc1)N1CCc2ccccc21	15.5	.	6.2	7.8	2.0	17.4	6.7	17.8	.	LXR ag=.;hcDAF12 conf=10.4
CCOC(=O)Nc1ccc2c(c1)N(C(=O)CCN1CCN3CCCC3C1)c1ccccc1CC2 (stereo unspecified)	.	.	.	.	.	/	/	/	/
C=CCN(C)CC#CCCCCl	.	/	.	.	.	/	/	/	/
Cc1ccc(OCCSc2ncccn2)c(C)c1	23.0	5.1	8.2	.	.	11.8	8.2	16.4	.
O=C(OCC(=O)N1CCc2ccccc21)c1ccccc1[N+](=O)[O-]	17.8	.	7.1	7.5	2.6	16.8	9.6	16.5	.	LXR ag=.;hcDAF12 conf=8.4
O=C(N/N=C1/CC2C=CCC12)c1cccs1 (stereo unspecified)	15	.	8.3	.	1.1	.	.	.	.
COc1cccc(C(=O)Nc2nnc(C(C)C)s2)c1	.	.	4.8	6.8	.	9.0	3.1	/	/	LXR ag=.;hcDAF12 conf=7.3
CC(C)CCCCCCCCc1cccc(O)c1C(=O)O	.	/	.	.	.	/	/	/	/
Cn1cccc1C(=O)N1CCN(S(=O)(=O)c2ccc([N+](=O)[O-])cc2)CC1	.	/	.	.	.	/	/	/	/
O=C(Nc1ccc(N2CCCCC2)cc1)c1ccccc1	15	.	7.3	7.2	.	17	6.7	17	.	LXR ag=.;hcDAF12 conf=.
COc1ccc2c(c1)CCC/C2=N\NC(=O)c1ccoc1C	25	.	4.6	7.6	1.2	5.0	.	.	.	LXR ag=.;hcDAF12 conf=.
CC(C)C(=O)Nc1cc(S(=O)(=O)Nc2ccc(Cl)cc2)ccc1Cl	.	.	.	.	.	/	/	/	/
CC(C)N(C(N)=NC(=O)OCc1ccccc1)C(C)C	.	/	.	.	.	/	/	/	/
Cc1cccc(-c2noc(-c3ccc4c(c3)OCO4)n2)c1	13	.	4.8	.	.	13	5.0	14	.
Cc1cc(S(=O)(=O)NC(=O)[C@H]2O[C@@H](n3ccc(=O)[nH]c3=O)[C@H](O)[C@@H]2O)ccc1Br	.	/	.	.	.	/	/	/	/
COC(=O)C1=C(C)N(C)C(=NCC2CC2)NC1c1ccc(F)cc1 (stereo unspecified)	.	/	.	.	.	/	/	/	/
Cc1cc(C)cc(C(=O)OCCCN(C)C2CN(Cc3cn(Cc4ccccc4Cl)nn3)S(=O)(=O)C2)c1 (stereo unspecified)	.	/	.	.	.	/	/	/	/
SMILES	hgDAF-12 ag	DAX1 inh-1	DAX1 inh-2	hcDAF12 agonist	ssDAF-12 act	DAX1 inh confirm	SF1 AF2mut Luc	hgDAF12 ag	LXR ag 2	others
COc1ccc(CNC(=O)c2ccc(C(C)C)cc2)cc1	18	.	6.8	.	.	7.6	5.7	15	.
CC(C)c1nnc(NC(=O)c2cccc(-n3cnnn3)c2)s1	.	.	.	.	.	/	/	/	/
CCN(Cc1cn(Cc2ccccc2)nn1)S(=O)(=O)c1ccccc1Br	.	/	.	.	.	/	/	/	/
Cc1ccc(Cn2cc(COC(=O)N3CCOCC3)nn2)cc1	.	/	.	.	.	/	/	/	/
O=C(CCN1C(=O)NC2(CCCC2)C1=O)Nc1ccc(-c2nc3ccccc3s2)cc1	13.1	.	5.8	7.7	1.0	12.8	5.8	/	/	LXR ag=.;hcDAF12 conf=7.6
O=C(CN1C(=O)C2(OCCCO2)c2ccccc21)NCc1ccc(F)cc1	.	/	.	.	.	/	/	/	/
N#Cc1ccc2nc(-c3ccc(CN4CCC(c5nc6ccccc6[nH]5)CC4)cc3)c(-c3ccccc3)nc2c1	.	/	.	.	.	/	/	/	/
O=C(NN=C1C2CC3CC(C2)CC1C3)c1ccccc1O	.	.	.	.	.	/	/	/	/
CCCCCCCCN1C(=O)[C@@H](CC(=O)NCC23CC4CC(CC(C4)C2)C3)C[C@@]2(C(=O)OC)C1=C[C@H](COCc1ccccc1)O[C@@H]2C	.	/	.	.	.	/	/	/	/
CC1CCN(C(=O)c2cc(-c3ccccc3O)on2)CC1	23.6	.	10.2	6.2	1.1	12.4	9.4	16.6	.
C=C(C)CSc1nnc(-c2cc(-c3ccccc3)n[nH]2)n1N	.	/	.	.	.	/	/	/	/
Cc1ccc(-c2onc3ccc(C4OCCO4)cc23)cc1	13.8	.	5.3	.	.	.	.	.	.
CC(=O)N(C)c1ccc(N=Nc2c(C)[nH]n(C(N)=S)c2=O)cc1	16	.	4.8	6.5	.	12	5.3	17	.
CC(CCN1CCC(C(O)(c2ccccc2)c2ccccc2)CC1)Oc1cc(F)cc(C#N)c1 (stereo unspecified)	.	/	.	.	.	/	/	/	/
O=c1oc2ccccc2c(Nc2ccccc2O)c1[N+](=O)[O-]	.	.	.	.	.	/	/	/	/
